Compounds without any hit were thinned out: in the full panel of roughly 79,000, 15% have a hit. A number with no mark means an inactive call. Active and inactive are the calls of the source. Cut-off read from the data, not from the text of the source: active = growth inhibition above about 70%; inactive = the rest.
Assay: NCI Yeast Anticancer Drug Screen. Data for the sgs1 strain (AID 173);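 note: 0% = growth of vehicle-only control cultures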
Details: S. cerevisiae sgs1 mutant, hits give high values
Description: Growth inhibition of yeast strains with defined genetic alterations is measured as a screen for potential anti-cancer activity. Selected strains with alterations in DNA damage repair or cell cycle control were exposed to compounds and growth inhibition was measured relative to vehicle treated controls. The strain used in this assay is sgs1

SMILES	growth inhibition (at 1.2 µM) [%]	growth inhibition (at 3.7 µM) [%]	growth inhibition (at 11.0 µM) [%]	growth inhibition (at 33.0 µM)	growth inhibition (at 100.0 µM)
CCC(NC(C)c1ccccc1)C(=O)c1ccc(OCc2ccccc2)c(OCc2ccccc2)c1 (stereo not given)	8	18	11	42%	19%
CC(=O)CC(=O)/C=C/c1cccs1	-18	-8	26	30%	93% (active)
Cc1ccc(CNc2ccc(Br)cc2)cc1	-17	-17	-15	34%	72% (active)
NP1(Oc2ccc(F)cc2)=NP(N)(Oc2ccc(F)cc2)=NP(Oc2ccc(F)cc2)(Oc2ccc(F)cc2)=N1 (stereo not given)	-3	0	12	51%	95% (active)
CN(C)CCNc1cccc2sc3ccc(O)cc3c(=O)c12	-1	-1	2	3%	3%
O=C(/C=C/c1cccc2ccccc12)c1ccc(Cl)cc1	-21	-22	-27	-34%	-48%
COc1cc(CNc2ccc(C(C)C)cc2)cc(OC)c1OC	26	23	21	11%	84% (active)
CCOC(=O)[C@]1(Br)CC[C@@]1(Br)C(=O)OCC	-27	-22	43	96% (active)	99% (active)

From PubChem BioAssay (NCI)
